Data as given in ChEMBL document CHEMBL2218924, “A broad activity screen in support of a chemogenomic map for kinase signalling research and drug discovery” (Biochem J, 2013).

Tests used:
[1] = target: Ribosomal protein S6 kinase beta-1 (Homo sapiens) (UniProt P23443); conditions: at 1 µM
[2] = target: Ribosomal protein S6 kinase beta-1 (Homo sapiens) (UniProt P23443); conditions: at 10 µM
[3] = target: Serine/threonine-protein kinase Nek6 (Homo sapiens) (UniProt Q9HC98); conditions: at 1 µM
[4] = target: Serine/threonine-protein kinase Nek6 (Homo sapiens) (UniProt Q9HC98); conditions: at 10 µM
[5] = target: Serine/threonine-protein kinase Nek7 (Homo sapiens) (UniProt Q8TDX7); conditions: at 1 µM
[6] = target: Serine/threonine-protein kinase Nek7 (Homo sapiens) (UniProt Q8TDX7); conditions: at 10 µM
[7] = target: T1, Serine/threonine-protein kinase NLK (Homo sapiens) (UniProt Q9UBE8); conditions: at 1 µM
T1 sequence (whole entry): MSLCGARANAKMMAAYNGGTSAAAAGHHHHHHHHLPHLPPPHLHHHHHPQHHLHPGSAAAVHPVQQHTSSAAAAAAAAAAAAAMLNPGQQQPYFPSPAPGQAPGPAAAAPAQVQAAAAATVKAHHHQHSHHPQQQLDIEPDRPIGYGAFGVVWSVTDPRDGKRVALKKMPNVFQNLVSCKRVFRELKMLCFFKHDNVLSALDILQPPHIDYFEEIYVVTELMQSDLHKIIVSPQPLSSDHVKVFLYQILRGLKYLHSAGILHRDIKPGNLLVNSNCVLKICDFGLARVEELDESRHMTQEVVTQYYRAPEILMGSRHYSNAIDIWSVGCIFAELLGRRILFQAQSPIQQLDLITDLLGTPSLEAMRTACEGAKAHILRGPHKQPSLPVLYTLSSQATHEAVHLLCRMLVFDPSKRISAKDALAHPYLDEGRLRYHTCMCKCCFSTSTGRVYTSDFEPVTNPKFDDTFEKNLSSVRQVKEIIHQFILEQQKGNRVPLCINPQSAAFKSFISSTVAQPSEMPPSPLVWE

[8] = target: T1, Serine/threonine-protein kinase NLK (Homo sapiens); conditions: at 10 µM
[9] = target: Serine/threonine-protein kinase PAK 2 (Homo sapiens) (UniProt Q13177); conditions: at 1 µM
[10] = target: Serine/threonine-protein kinase PAK 2 (Homo sapiens) (UniProt Q13177); conditions: at 10 µM
[11] = target: Serine/threonine-protein kinase PAK 4 (Homo sapiens) (UniProt O96013); conditions: at 1 µM
[12] = target: Serine/threonine-protein kinase PAK 4 (Homo sapiens) (UniProt O96013); conditions: at 10 µM
[13] = target: Serine/threonine-protein kinase PAK 5 (Homo sapiens) (UniProt Q9P286); conditions: at 1 µM
[14] = target: Serine/threonine-protein kinase PAK 5 (Homo sapiens) (UniProt Q9P286); conditions: at 10 µM
[15] = target: Serine/threonine-protein kinase PAK 6 (Homo sapiens) (UniProt Q9NQU5); conditions: at 1 µM
[16] = target: Serine/threonine-protein kinase PAK 6 (Homo sapiens) (UniProt Q9NQU5); conditions: at 10 µM
[17] = target: PAS domain-containing serine/threonine-protein kinase (Homo sapiens) (UniProt Q96RG2); conditions: at 10 µM
[18] = target: Activated CDC42 kinase 1 (Homo sapiens) (UniProt Q07912); conditions: at 1 µM
[19] = target: Activated CDC42 kinase 1 (Homo sapiens) (UniProt Q07912); conditions: at 10 µM
[20] = target: ALK tyrosine kinase receptor (Homo sapiens) (UniProt Q9UM73); conditions: at 1 µM
Sequence of ALK tyrosine kinase receptor (Homo sapiens) (Q9UM73 19-1620 limits assumed): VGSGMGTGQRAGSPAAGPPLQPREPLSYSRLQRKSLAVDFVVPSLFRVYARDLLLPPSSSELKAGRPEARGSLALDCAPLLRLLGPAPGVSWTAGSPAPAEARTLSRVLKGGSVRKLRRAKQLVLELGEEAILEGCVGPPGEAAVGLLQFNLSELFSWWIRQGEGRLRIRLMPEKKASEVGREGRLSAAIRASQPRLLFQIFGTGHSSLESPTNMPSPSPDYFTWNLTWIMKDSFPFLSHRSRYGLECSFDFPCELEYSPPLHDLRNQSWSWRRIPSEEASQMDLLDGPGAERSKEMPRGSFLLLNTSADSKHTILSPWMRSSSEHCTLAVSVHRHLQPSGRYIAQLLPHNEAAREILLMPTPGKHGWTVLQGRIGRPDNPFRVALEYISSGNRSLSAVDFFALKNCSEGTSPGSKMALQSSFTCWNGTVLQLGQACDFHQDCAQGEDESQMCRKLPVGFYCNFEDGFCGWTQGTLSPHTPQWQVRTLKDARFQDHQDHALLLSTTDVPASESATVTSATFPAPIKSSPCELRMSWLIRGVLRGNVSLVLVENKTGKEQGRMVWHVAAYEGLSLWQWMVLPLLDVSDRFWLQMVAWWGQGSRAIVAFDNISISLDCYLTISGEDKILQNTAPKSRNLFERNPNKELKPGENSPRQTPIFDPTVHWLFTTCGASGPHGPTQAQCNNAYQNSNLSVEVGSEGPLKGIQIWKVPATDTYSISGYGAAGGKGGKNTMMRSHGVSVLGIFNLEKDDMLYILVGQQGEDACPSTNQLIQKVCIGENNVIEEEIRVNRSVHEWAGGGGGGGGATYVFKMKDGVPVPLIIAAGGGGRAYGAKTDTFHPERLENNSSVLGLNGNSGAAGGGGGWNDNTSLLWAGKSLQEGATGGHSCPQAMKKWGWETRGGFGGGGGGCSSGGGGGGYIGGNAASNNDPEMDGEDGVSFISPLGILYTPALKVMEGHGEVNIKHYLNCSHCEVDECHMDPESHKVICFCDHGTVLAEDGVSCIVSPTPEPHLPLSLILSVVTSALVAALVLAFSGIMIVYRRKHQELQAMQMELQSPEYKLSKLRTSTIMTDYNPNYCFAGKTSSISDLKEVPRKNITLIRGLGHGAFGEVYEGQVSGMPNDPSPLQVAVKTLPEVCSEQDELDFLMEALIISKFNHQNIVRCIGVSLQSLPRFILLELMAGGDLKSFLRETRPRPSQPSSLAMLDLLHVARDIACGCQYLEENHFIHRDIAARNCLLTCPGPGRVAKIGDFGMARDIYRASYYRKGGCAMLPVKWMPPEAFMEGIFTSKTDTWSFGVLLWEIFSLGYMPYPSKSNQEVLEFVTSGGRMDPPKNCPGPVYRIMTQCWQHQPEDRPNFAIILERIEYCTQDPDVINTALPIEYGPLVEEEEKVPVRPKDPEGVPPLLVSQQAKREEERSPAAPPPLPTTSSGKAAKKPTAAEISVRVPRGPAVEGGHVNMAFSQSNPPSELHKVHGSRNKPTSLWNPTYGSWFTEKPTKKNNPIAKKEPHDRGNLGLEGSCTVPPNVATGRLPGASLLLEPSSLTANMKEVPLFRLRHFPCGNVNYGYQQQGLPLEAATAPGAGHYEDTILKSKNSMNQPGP

Sequence of Ribosomal protein S6 kinase beta-1 (Homo sapiens) (P23443 whole entry, looked up): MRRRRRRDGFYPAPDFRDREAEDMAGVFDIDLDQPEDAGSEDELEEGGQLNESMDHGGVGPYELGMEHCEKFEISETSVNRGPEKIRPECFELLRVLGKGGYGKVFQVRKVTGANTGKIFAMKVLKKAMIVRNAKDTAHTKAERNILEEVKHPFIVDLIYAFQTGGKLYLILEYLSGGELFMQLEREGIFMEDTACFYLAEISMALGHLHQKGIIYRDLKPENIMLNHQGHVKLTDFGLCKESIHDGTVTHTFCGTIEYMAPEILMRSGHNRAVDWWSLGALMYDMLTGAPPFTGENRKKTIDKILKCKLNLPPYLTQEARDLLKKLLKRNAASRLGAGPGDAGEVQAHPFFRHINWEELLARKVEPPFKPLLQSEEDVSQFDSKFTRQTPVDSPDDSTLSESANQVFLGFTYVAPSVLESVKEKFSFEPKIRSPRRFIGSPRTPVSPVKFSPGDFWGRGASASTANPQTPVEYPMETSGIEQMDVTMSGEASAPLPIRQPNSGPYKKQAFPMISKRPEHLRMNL
Sequence of Serine/threonine-protein kinase PAK 2 (Homo sapiens) (Q13177 whole entry): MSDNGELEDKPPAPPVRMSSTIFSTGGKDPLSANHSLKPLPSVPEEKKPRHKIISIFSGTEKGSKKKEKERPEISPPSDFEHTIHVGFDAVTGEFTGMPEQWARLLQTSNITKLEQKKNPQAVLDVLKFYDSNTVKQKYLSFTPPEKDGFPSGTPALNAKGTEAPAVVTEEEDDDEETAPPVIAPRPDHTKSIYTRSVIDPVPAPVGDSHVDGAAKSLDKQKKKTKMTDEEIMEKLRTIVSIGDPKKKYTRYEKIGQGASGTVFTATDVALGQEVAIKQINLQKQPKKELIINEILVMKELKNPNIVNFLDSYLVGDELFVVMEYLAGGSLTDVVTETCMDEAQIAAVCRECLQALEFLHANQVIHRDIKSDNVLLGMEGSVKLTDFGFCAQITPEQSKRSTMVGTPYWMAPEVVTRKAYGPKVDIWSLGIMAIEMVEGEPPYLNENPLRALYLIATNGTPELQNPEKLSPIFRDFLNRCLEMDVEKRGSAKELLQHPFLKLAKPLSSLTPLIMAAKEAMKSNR
Sequence of PAS domain-containing serine/threonine-protein kinase (Homo sapiens) (Q96RG2 whole entry, the tested form may be a part): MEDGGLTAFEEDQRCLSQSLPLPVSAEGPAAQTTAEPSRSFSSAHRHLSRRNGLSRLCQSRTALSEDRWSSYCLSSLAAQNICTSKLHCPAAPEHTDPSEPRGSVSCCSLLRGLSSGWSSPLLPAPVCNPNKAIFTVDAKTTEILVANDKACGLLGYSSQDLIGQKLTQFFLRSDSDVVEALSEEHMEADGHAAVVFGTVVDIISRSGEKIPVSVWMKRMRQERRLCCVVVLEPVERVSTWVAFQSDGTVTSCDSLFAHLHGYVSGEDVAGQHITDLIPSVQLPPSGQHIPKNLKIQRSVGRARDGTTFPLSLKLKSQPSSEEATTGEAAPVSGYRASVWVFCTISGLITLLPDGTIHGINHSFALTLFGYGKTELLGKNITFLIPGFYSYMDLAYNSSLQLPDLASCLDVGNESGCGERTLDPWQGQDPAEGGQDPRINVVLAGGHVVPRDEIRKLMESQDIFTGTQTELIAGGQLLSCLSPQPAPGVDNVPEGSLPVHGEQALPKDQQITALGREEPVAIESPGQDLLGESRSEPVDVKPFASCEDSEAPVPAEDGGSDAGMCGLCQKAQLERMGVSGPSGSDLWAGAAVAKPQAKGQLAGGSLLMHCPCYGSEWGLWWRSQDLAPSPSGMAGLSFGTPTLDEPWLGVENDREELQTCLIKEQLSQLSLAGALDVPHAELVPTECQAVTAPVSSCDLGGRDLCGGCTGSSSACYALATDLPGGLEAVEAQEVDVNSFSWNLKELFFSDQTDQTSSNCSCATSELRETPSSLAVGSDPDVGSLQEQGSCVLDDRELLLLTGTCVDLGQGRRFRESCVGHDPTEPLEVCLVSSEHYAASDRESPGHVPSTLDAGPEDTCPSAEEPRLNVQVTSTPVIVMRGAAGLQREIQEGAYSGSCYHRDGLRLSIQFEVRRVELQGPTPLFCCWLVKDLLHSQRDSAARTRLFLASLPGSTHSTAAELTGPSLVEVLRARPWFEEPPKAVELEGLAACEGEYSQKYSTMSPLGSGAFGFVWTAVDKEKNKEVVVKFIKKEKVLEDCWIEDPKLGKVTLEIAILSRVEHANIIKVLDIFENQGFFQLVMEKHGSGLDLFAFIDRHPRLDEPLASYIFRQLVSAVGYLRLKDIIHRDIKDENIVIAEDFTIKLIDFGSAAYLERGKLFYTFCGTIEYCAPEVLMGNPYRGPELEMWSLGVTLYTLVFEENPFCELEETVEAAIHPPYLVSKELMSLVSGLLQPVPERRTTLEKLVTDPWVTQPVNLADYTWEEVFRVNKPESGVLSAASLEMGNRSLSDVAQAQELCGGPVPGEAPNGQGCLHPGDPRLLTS
Sequence of Serine/threonine-protein kinase PAK 6 (Homo sapiens) (Q9NQU5 whole entry, looked up, the tested form may be a part): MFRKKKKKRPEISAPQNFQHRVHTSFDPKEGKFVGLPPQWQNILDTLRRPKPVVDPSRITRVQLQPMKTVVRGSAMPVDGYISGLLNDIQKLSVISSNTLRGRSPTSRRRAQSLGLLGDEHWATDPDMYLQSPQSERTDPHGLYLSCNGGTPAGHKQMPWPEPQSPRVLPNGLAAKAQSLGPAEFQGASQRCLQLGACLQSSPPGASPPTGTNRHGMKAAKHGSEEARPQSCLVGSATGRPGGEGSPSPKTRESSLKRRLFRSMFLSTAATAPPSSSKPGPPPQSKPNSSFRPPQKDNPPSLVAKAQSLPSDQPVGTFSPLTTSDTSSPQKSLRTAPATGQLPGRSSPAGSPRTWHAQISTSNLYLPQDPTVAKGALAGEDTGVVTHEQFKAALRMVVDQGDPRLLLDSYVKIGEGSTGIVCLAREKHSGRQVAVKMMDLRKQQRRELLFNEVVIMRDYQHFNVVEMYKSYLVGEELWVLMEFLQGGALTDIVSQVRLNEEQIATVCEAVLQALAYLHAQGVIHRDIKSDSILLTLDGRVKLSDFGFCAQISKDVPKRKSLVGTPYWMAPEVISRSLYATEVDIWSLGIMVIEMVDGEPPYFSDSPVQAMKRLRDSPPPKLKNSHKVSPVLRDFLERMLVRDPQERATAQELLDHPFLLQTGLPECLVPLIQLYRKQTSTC
Sequence of Serine/threonine-protein kinase Nek7 (Homo sapiens) (Q8TDX7 whole entry, looked up): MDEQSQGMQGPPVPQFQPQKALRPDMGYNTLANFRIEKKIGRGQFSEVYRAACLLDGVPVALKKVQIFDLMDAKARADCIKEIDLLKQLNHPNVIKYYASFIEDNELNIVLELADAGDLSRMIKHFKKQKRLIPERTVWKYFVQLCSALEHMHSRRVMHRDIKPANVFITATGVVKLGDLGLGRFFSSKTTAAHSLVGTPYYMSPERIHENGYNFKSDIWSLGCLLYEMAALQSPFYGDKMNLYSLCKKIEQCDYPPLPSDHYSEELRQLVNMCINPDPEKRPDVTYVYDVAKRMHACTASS

SMILES | residual activity [1] | residual activity [2] | residual activity [3] | residual activity [4] | residual activity [5] | residual activity [6] | residual activity [7] | residual activity [8] | residual activity [9] | residual activity [10] | residual activity [11] | residual activity [12] | residual activity [13] | residual activity [14] | residual activity [15] | residual activity [16] | residual activity [17] | residual activity [18] | residual activity [19] | residual activity [20]
O=C1NC(=O)/C(=C\c2ccc3nccnc3c2)S1 | 68% | 50% | 91% (inactive) | 96% | 100% (inactive) | 106% (inactive) | 89% | 55% | 102% | 75% | 95% | 86% | 86% | 99% | 92% | 94% | 11% | 84% | 66% | 49%
Cn1cc(/C=C2\C(=O)Nc3ccc(S(N)(=O)=O)cc32)c2ccccc21 | 29% | 11% | 100% (inactive) | 112% | 103% (inactive) | 89% (inactive) | 104% | 84% | 124% | 91% | 28% | 7% | 41% | 26% | 46% | 22% | 71% | 60% | 36% | 56%
O=C1NC(=O)c2c1c1c3ccccc3[nH]c1c1[nH]c3cc(Br)ccc3c21 | 92% | 52% | 121% (inactive) | 117% | 103% (inactive) | 89% (inactive) | 82% | 93% | 122% | 106% | 94% | 92% | 101% | 85% | 77% | 58% | 96% | 64% | 61% | 91%
CCN(CC)CCCCN1c2ccccc2Oc2ccc(Cl)cc21 | 79% | 90% | 106% (inactive) | 113% | 116% (inactive) | 115% (inactive) | 113% | 96% | 117% | 120% | 107% | 97% | 100% | 90% | 104% | 109% | 13% | 113% | 81% | 92%
Cc1ccc(NC2=CC(=O)c3sc(C)nc3C2=O)cc1 | 115% | 78% | 106% (inactive) | 104% | 109% (inactive) | 92% (inactive) | 86% | 85% | 93% | 92% | 98% | 93% | 121% | 94% | 102% | 80% | 82% | 80% | 71% | 86%
Cc1ccc(S(=O)(=O)/C=C/C#N)cc1 | 133% | 102% | 99% (inactive) | 108% | 114% (inactive) | 87% (inactive) | 101% | 92% | 107% | 98% | 99% | 95% | 106% | 106% | 95% | 84% | 86% | 81% | 75% | 99%
Ic1cccc(CSc2nnc(-c3ccncc3)o2)c1 | 55% | 32% | 113% (inactive) | 115% | 101% (inactive) | 81% (inactive) | 89% | 89% | 104% | 92% | 91% | 84% | 91% | 72% | 89% | 73% | 106% | 75% | 60% | 73%
Cn1cnc2cc3c(Nc4cccc(Br)c4)ncnc3cc21 | 95% | 71% | 104% (inactive) | 104% | 100% (inactive) | 103% (inactive) | 93% | 73% | 93% | 90% | 100% | 89% | 98% | 90% | 90% | 106% | 77% | 66% | 16% | 85%
CC(C)n1cnc2/c(=N/c3cccc(Cl)c3)nc(NCCO)[nH]c21 | 36% | 15% | 118% (inactive) | 98% | 102% (inactive) | 84% (inactive) | 88% | 70% | 109% | 98% | 62% | 15% | 80% | 33% | 43% | 25% | 114% | 14% | 5% | 81%
C[C@@H](N)[C@H]1CC[C@H](C(=O)Nc2ccncc2)CC1 | 101% | 71% | 106% (inactive) | 107% | 111% (inactive) | 112% (inactive) | 100% | 101% | 106% | 104% | 92% | 77% | 104% | 106% | 117% | 109% | 85% | 97% | 95% | 116%
CC(=O)O/N=C1\C(=C2\C(=O)Nc3cc(Br)ccc32)Nc2ccccc21 | 84% | 36% | 108% (inactive) | 110% | 98% (inactive) | 111% (inactive) | 90% | 80% | 104% | 100% | 100% | 67% | 88% | 63% | 89% | 67% | 108% | 48% | 15% | 58%
COc1ccc(OC)c2c(=S)c3ccccc3[nH]c12 | 115% | 86% | 97% (inactive) | 91% | 103% (inactive) | 97% (inactive) | 85% | 76% | 90% | 73% | 95% | 90% | 115% | 101% | 95% | 80% | 102% | 83% | 57% | 79%
CCC(=O)Nc1ccc2ncnc(Nc3cccc(Br)c3)c2c1 | 111% | 127% | 79% (inactive) | 110% | 89% (inactive) | 114% (inactive) | 91% | 64% | 110% | 84% | 99% | 86% | 97% | 98% | 107% | 93% | 36% | 70% | 36% | 81%
CNc1cc2c(Nc3cccc(Br)c3)ncnc2cn1 | 126% | 145% | 94% (inactive) | 108% | 94% (inactive) | 95% (inactive) | 87% | 45% | 111% | 99% | 88% | 65% | 97% | 104% | 101% | 89% | 57% | 46% | 11% | 78%
COc1cccc(-c2cc(=O)c3ccccc3o2)c1N | 119% | 106% | 114% (inactive) | 114% | 111% (inactive) | 106% (inactive) | 107% | 87% | 103% | 102% | 105% | 96% | 122% | 99% | 96% | 89% | 101% | 83% | 70% | 95%
COc1ccc(S(=O)(=O)N(CCO)c2ccccc2CN(C)C/C=C/c2ccc(Cl)cc2)cc1 | 97% | 78% | 110% (inactive) | 115% | 106% (inactive) | 93% (inactive) | 93% | 92% | 97% | 86% | 94% | 93% | 100% | 77% | 105% | 64% | 87% | 68% | 60% | 68%
CCOc1cc2ncnc(Nc3cccc(Br)c3)c2cc1OCC | 109% | 54% | 112% (inactive) | 125% | 102% (inactive) | 101% (inactive) | 78% | 34% | 102% | 75% | 100% | 79% | 111% | 82% | 100% | 96% | 56% | 28% | 5% | 75%
CC(C)n1cnc2c(NCc3ccccc3)nc(NCCCO)nc21 | 105% | 100% | 107% (inactive) | 115% | 101% (inactive) | 95% (inactive) | 95% | 86% | 106% | 100% | 97% | 80% | 108% | 96% | 95% | 72% | 98% | 76% | 58% | 87%
COc1cc2ncnc(Nc3ccc(O)c(Br)c3)c2cc1OC | 60% | 31% | 86% (inactive) | 110% | 99% (inactive) | 96% (inactive) | 69% | 30% | 104% | 80% | 89% | 77% | 98% | 98% | 123% | 104% | 8% | 14% | 1% | 19%
O=Nc1c(-c2c(O)[nH]c3ccccc23)[nH]c2ccccc12 | 37% | 13% | 91% (inactive) | 103% | 106% (inactive) | 102% (inactive) | 82% | 67% | 103% | 54% | 55% | 14% | 64% | 33% | 63% | 37% | 76% | 34% | 4% | 52%
Oc1ccc(-c2nc(-c3ccc(F)cc3)c(-c3ccncc3)[nH]2)cc1 | 72% | 25% | 105% (inactive) | 110% | 114% (inactive) | 103% (inactive) | 49% | 13% | 95% | 85% | 107% | 96% | 99% | 85% | 88% | 84% | 34% | 81% | 27% | 83%
O=C(Nc1cccc(Nc2nccc(Nc3cccc(C(F)(F)F)c3)n2)c1)C1CC1 | 83% | 62% | 107% (inactive) | 105% | 103% (inactive) | 104% (inactive) | 95% | 39% | 116% | 58% | 80% | 34% | 97% | 107% | 90% | 52% | 47% | 25% | 5% | 69%
N#C/C(=C(\N)Sc1ccc(N)cc1)c1ccccc1C(F)(F)F | 68% | 56% | 113% (inactive) | 112% | 101% (inactive) | 90% (inactive) | 87% | 95% | 99% | 98% | 101% | 94% | 90% | 89% | 96% | 96% | 105% | 50% | 43% | 65%
CC#CC(=O)Nc1cc2c(Nc3ccc(F)c(Cl)c3)ncnc2cn1 | 96% | 98% | 82% (inactive) | 91% | 94% (inactive) | 100% (inactive) | 93% | 79% | 82% | 81% | 99% | 91% | 104% | 107% | 102% | 96% | 99% | 86% | 71% | 81%
c1ccc2c(-c3ccncc3)c[nH]c2c1 | 53% | 31% | 95% (inactive) | 110% | 95% (inactive) | 95% (inactive) | 96% | 73% | 98% | 82% | 93% | 80% | 97% | 103% | 106% | 103% | 20% | 80% | 49% | 76%
